Source: the OligoGym collection

molecular target: ZNF599; test: pooled miR-30 sensor sort-seq; sequence = guide strand; conditions: shRNA
Further: reference of the scale not given here.

Sequence | sensor-assay potency score (higher = more potent)
TTATTTTAAAATATGCTTGAGA | -0.0715
AATCTCTTGAGGATCTCTGTGC | -0.218
TTGCACATTCTTTGCACTCCAA | -0.563
TATGGGTCCTCTTATGTCGGAT | -0.578
TAAATGCATGTTAACCACCAGG | -1.03
TTGAGAGTCACACTCATGGAGA | -0.714
TTAGCTTTTCCTCATCTCTAGC | -0.541
TTCTCTACAAACATAGGGCTTC | 0.194
TTGTGGAGTGACTCGTTCCTGT | -0.347
TTCCACATTCTCTACAAACATA | -1.71
TGAATCTTTAATATAATTCTTT | -0.316

molecular target: ZNF609; test: as above; conditions: shRNA

Sequence | sensor-assay potency score (higher = more potent)
TTTCTGTCCAGAACAGTGGGTT | 0.109
TTGGAGAATAGTAACTCTCAAA | -1.39
TTGCAGTCACTACTTGTGCTTT | -0.589
TTTGTGAGACAGATGCACCGTT | 0.735
TGATTTGACACTGTCTACCTTG | 0.639
TCTTTTTCCATACACTTCCTTT | -0.591
TTGACTTTCTTTAGCAGGCGAC | -0.497
TTGACATCCTCAGAAGTGCTGC | 0.188
TATCGTGGGAGACTTGCTCTTG | -0.437
TAAACATATGTCCACATCCGGG | -1.36
TGAAACTGTAGATCTTGTCGGC | 0.618
TATTGGATCCATCTCTGCCTGT | -0.575

molecular target: ZNF630; test: as above; conditions: shRNA

Sequence | sensor-assay potency score (higher = more potent)
TTTCACATTGACTATCTCCATA | -0.895
TTGCTTATGACTGAGAACTTTT | -0.853
TTCCATACTTAGTACATTCATA | -0.904
TTGGACACTCAAAACACTCATA | -0.509
TATAATTAGATGTGACTTCTGG | 0.548
TAATTAGATGTGACTTCTGGGA | -0.376
ACACATACTACAAACATTGGGT | -0.0412
ATACTTAGTACATTCATAGGGT | 0.067
TAAGTCTGAATTAGACTTCAAG | -0.977
TTATAATTTAGTAAGTCTGAAT | -1.16
TTCTTTCTTGCATAGCTCCTGT | 0.0285
TAGAATGAGATGTGACTTCAGG | -0.186

molecular target: ZNF653; test: as above; conditions: shRNA

Sequence | sensor-assay potency score (higher = more potent)
TTCCTCTTGAAGGACTTGCCGC | -0.882
TTTGTCACTGTCAGGGTCTGAG | -0.472
TTGTACTGCACCTCCGCAGTGT | -0.237
